Screening data (PubChem BioAssay)
LASV entry inh = Lassa virus entry inhibition | 1.2% of 300,000 active | Lassa virus pseudotype entry inhibition, cell reporter | Potency, µM (titrated, usually from 37.9 µM), usual class: inhibitors; calls by dose curve; tested in HEK293 cells; further: nearly all actives have a fitted effect of over 50% in size
HCMV inh = human cytomegalovirus inhibition. HFF cells, HCMV-luciferase reporter, 72 h; hits give low values. activity change, negative = inhibition, % at 57.5 µM. 4.5% of 410,000 active; in the data active means activity change below about -60%; inconclusive means no clear call, values can overlap the other calls; inactive means above about -39%
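Screen run at 2 compound doses on HFFs infected with reporter HCMV, MOI 1 PFU/cell. Luciferase activity from cell lysates at 72 h post infection gave inhibition relative to buffer-only and Salinomycin wells.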
HCV inh = inhibitors of hepatitis C virus infection; Huh7.5.1 HCVcc-Cre infection, luciferase reporter, 44 h; Potency, µM (titrated, usually from 41.8 µM), hits mostly inhibitors; 3.4% of 340,000 active
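Whole-lifecycle infectious HCVcc-Cre system; cells 1,000/well, compound then virus (~0.5 moi) added 4 h after plating, 44 h culture. Luciferase read 15 sec following 15 min substrate incubation, room temp.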
FMDV inh = foot and mouth disease virus antiviral activity; FMDV antiviral cell-based qHTS; 1.2% of 410,000 active; Potency, µM (highest dose often 57.9 µM), actives largely listed as inhibitors; AID 1159524; calls by dose curve; tested in HEK293T cells; further: read-out not given here; nearly all actives have a fitted effect of over 45% in size
Giardia FBPA inh = inhibitors of Giardia lamblia fructose-1,6-bisphosphate aldolase; A8B2U2; purified Giardia FBPA; Potency, µM (highest dose often 59.6 µM), actives largely listed as inhibitors; 0.71% of 290,000 active; further: nearly all actives have a fitted effect of over 55% in size
Target sequence (A8B2U2 whole entry, looked up): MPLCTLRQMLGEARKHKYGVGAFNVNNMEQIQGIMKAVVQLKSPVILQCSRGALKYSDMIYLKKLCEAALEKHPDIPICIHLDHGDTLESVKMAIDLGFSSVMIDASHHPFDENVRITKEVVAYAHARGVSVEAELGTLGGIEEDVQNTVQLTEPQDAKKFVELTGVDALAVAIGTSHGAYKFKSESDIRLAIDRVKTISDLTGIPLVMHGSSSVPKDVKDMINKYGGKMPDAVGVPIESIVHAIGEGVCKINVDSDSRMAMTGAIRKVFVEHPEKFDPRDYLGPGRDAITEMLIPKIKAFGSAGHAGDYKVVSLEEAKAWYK
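40 nM FBPA preincubated 10 min at RT with compound (up to 57.5 uM final), then substrate plus GAPDH/TPI/NAD/arsenate coupling and diaphorase/resazurin added. Fluorescence read after 20 min at RT, 525/598 nm.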
Marburg entry inh = Marburg virus entry inhibition; Marburg virus pseudotyped entry inhibition, cell reporter; 1.8% of 300,000 active; Potency, µM (highest dose often 37.8 µM), most hits filed as inhibitors; AID 540276; calls by dose curve; tested in HEK293 cells
Hits are given with their value; – = inactive; ? = inconclusive; · = no result shown; ! = a repeat was not active; [ ] = dose if it differs, or a comment. An excerpt weighted towards active compounds, which were near 8.3% of everything screened. Unless noted, the call rests on the fitted dose curve; in most records, active means well fitted curve in the direction sought with a large enough effect; inconclusive means small, poorly fitted or top-dose-only effect, or another doubt; inactive means no such curve, though single readings can be large; an effect the other way counts as inactive or inconclusive.

SMILES	LASV entry inh	HCMV inh	HCV inh	FMDV inh	Giardia FBPA inh	Marburg entry inh
COc1ccc2[nH]c(C(=O)N/N=C/c3ccc(O)cc3O)cc2c1	·	-90	?	–	–	·
NC(=O)COc1ccc(C(=O)/C=C2/C(=O)Nc3ccccc32)cc1	?	–	–	?	–	?
Cc1[nH]nc2c1C(C1CC=CCC1)C(C#N)=C(N)O2 (stereo not drawn)	–	–	–	25µM	–	–
Cc1ccc(Cl)cc1N1CCN(C(c2cccnc2)c2nnnn2C2CCCCC2)CC1 (stereo not drawn)	?	–	–	·	–	15µM!
CCNc1nc(SCc2ccccc2)nc(N2CCOCC2)n1	?	–	5.6µM	–	–	?
O=C1Nc2ccccc2/C1=C/c1cnc[nH]1	–	?	–	–	–	?
O=C(OCc1cccs1)c1ccccc1NS(=O)(=O)c1ccc2c(c1)OCCO2	–	–	8.9µM	–	–	?
O=C(NCCc1ccccc1)c1ccc(S(=O)(=O)N2CCCCC2)cc1	·	–	·	–	·	·
CCCCn1c(NC(=O)c2ccc(Br)o2)c(C(=O)OCC)c2nc3ccccc3nc21	–	-71	?	–	?	–
Cc1cc(NCCN)nc2ccccc12	–	–	?	–	–	?
COc1cccc(C(=O)Nc2ccc(NC(=O)c3ccc(C(C)(C)C)cc3)cc2)c1	–	-96.9	·	–	·	·
CN(C)c1nc(SCc2ccccc2)nc(N2CCOCC2)n1	–	–	?	–	–	–
Cn1nc(C(C)(C)C)cc1C(=O)NCc1cc(F)cc2c1OCOC2	·	-72	?	13µM	–	·
CC(C)C[C@H](NC(=O)[C@H](CCCCN)NC(=O)[C@H](CCC(N)=O)NC(=O)[C@H](Cc1cnc[nH]1)NC(=O)[C@H](Cc1cnc[nH]1)NC(=O)[C@@H](N)C(C)C)C(=O)N[C@H](C(=O)N[C@@H](Cc1ccccc1)C(=O)N[C@@H](Cc1ccccc1)C(=O)N[C@@H](C)C(=O)N[C@@H](CCC(=O)O)C(=O)N[C@@H](CC(=O)O)C(=O)N[C@H](C(=O)NCC(=O)N[C@@H](CO)C(=O)N[C@@H](CC(N)=O)C(=O)N[C@@H](CCCCN)C(=O)O)C(C)C)C(C)C	·	·	·	·	–	·
Cc1cccc(OCc2nnc(SCC(=O)Nc3ccc(C)cc3C)o2)c1	–	–	·	–	·	–
O=C(CCl)NCc1c(Cl)cccc1-n1cccc1	?	-98	?	–	–	?
COc1ccc(-c2oc(=O)c3cc(OC)c(OC)cc3c2C#CCCO)cc1	·	–	3.2µM	–	·	·
CC1=CC(=O)[C@@H]2C[C@H]1C2(C)C	·	·	·	·	–	·
O=[N+]([O-])c1cccc(NC(=S)NCCc2ccccc2)c1	–	-95.4	12.6µM	?	–	?
Cc1nn(Cc2ccccc2Cl)c(C)c1NC(=O)c1cc(C(C)C)on1	?	–	·	–	·	?
CCC[C@@H]1Cc2c(sc3ncnc(N)c23)CO1	·	·	·	·	·	–
COc1ccc(N2C(=O)CSC(c3ccccc3)C2=O)cc1 (stereo not drawn)	–	-105	–	–	–	–
COC(=O)C1C(=O)C2=C(CC1C)NC(C)=C(C(=O)OCCOc1ccccc1)C2c1ccc(C)o1 (stereo not drawn)	?	–	13µM	–	–	?
CCOC(=O)C1=CC[C@@H](c2cccc(Br)c2)N(S(=O)(=O)c2ccc(F)cc2)[C@H]1c1cccc(Cl)c1	·	-74	·	–	·	·
CCOC(=O)c1c(C)oc2cc(Cl)c(O)c(CN(C)C)c12	–	–	?	–	–	–
SMILES	LASV entry inh	HCMV inh	HCV inh	FMDV inh	Giardia FBPA inh	Marburg entry inh
CCc1cc2c(cc3c(=O)n(CC(=O)NC4CCCCC4)ncn32)s1	·	–	·	–	·	–
Cc1ccc(O)c(CO)n1	–	–	–	–	–	–
CN=C1SC(CC(=O)NCCc2ccc(OC)c(OC)c2)C(=O)N1C (stereo not drawn)	–	-64!	–	–	–	?
C=CCOc1ccc(C(=O)/C=C2/C(=O)Nc3ccccc32)cc1	–	-69	–	–	–	?
Cc1cccc(CNC(=O)c2oc3c(c2C)-c2nn(Cc4ccccc4Cl)cc2CC3)c1	–	–	·	–	·	·
CCn1c(=O)n(CC)c2cc(N3CCCCC3)c(NC(=O)Nc3cc(Cl)ccc3OC)cc21	?	?	·	–	·	·
COc1cc(NC(=O)COc2cccc3c2OC(C)(C)C3)cc(OC)c1OC	·	–	?	22µM	·	·
Nc1cc[n+](CC(=O)c2ccc3c(c2)OCCO3)cc1	?	-82	?	?	–	–
COc1ccc(C)cc1-n1nc2ccccc2n1	·	?	–	–	–	·
OC[C@H]1OC([S-])[C@H](O)[C@@H](O)[C@@H]1O.[Au+] (stereo partly drawn)	·	·	·	–	·	·
CCc1[nH]nc2c1C(C(C)C)C(C#N)=C(N)O2 (stereo not drawn)	–	–	–	32µM	–	–
CCOC(=O)[C@H]1CCCN(c2nc3ccccc3nc2[C@@H](C#N)C(=O)O[C@@H](C)COC)C1	·	·	·	·	·	–
CCN(CCCNC(=O)CSc1cc(=O)n(CC)c2ccccc12)c1ccccc1	–	–	·	–	·	?
CC(=O)Nc1ccc(S(=O)(=O)Oc2ccccc2N2C(=O)C3C4CCC(C4)C3C2=O)cc1 (stereo not drawn)	2.8µM	–	·	–	–	10µM
Cc1c(P(=S)(c2ccccc2)c2ccccc2)[n+]2ccccc2n1CCc1ccccc1	·	-98	·	?	·	·
O=C(COc1ccccc1)N1CCN(c2ccc([N+](=O)[O-])c(N3CCCCC3)c2)CC1	?	–	7.1µM	·	–	–
Cc1ccccc1OCCCCn1cnc2ccccc21	–	-68	7.9µM	–	–	–
Cc1ccc(NC(=O)Cn2cc3c(n2)CCCCC3)cc1	–	–	·	–	·	–
O=C(O)CN(CC(=O)O)CC1=CC2C(=CC1=O)Oc1cc(O)c(CN(CC(=O)O)CC(=O)O)cc1C21OC(=O)c2ccccc21 (stereo not drawn)	·	·	·	–	·	·
Cc1cc(C(=O)Nc2c(C)nn(Cc3ccc(F)cc3)c2C)no1	–	–	·	–	·	–
CCOC(=O)c1cc(-c2ccc(C)cc2)n(CCC(=O)Nc2ccc(OC)c(OC)c2)c1C	·	–	·	–	·	?
CCc1ccccc1N1C(=O)N(CC(=O)c2ccc(Cl)cc2)c2ccccc2S1(=O)=O	?	–	·	–	·	·
CCCC(C)C1(CC)C(=O)NC(=Nc2ccccc2OC)NC1=O (stereo not drawn)	–	–	–	–	–	–
CCOc1ccc(NC(=O)CN(C)C(=O)c2cn(-c3ccc(C)cc3)nc2-c2cccc(OC)c2)cc1OCC	–	–	?	–	·	11µM
COc1ccc(-c2nc(C#N)c(N3CCc4ccccc4C3)o2)cc1OC	?	–	11.2µM	–	·	?
